Calls of active or inactive are those of the source.
Experiments:
[1] = binders of probe aFSTL3 on microarray, primary screen, stem cell growth factor project, biochemical, small-molecule microarray, fluorescence 635/667 (AID 1064); settings: higher = more signal;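 note: measures binding of the biotinylated anti-FSTL3 antibody to printed compounds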
[2] = binders from COS7 lysate, DM2A8 probe, primary screen, torsin A project, cell lysate, small-molecule microarray, fluorescence 635/667 (AID 1065); settings: higher = more signal, COS7 lysate expressing mutant human TOR1A
[3] = binders of probe aFGF2 on microarray, primary screen, stem cell growth factor project, biochemical, small-molecule microarray, fluorescence 635/667 (AID 1067); settings: higher = more signal;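 note: measures binding of biotinylated aFGF2 protein to printed compounds on slides; z-score merges feature fluorescence and signal-to-noise across triplicate slides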
[4] = binders of probe aFGF10 on microarray, primary screen, stem cell growth factor project, biochemical, small-molecule microarray, fluorescence 635/667 (AID 1071); settings: higher = more signal;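 note: score merges 667 nm spot intensity and signal to noise from triplicate slides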
[5] = target: Neurogenic locus notch homolog protein 2 (Homo sapiens) (UniProt Q04721); experiment: Notch2 binders on small-molecule microarrays, primary screen, biochemical, small-molecule microarray, 635 nm fluorescence, stem cell growth factors (AID 1073); settings: Notch2 binding, higher = more signal
[6] = target: Pro-neuregulin-1, membrane-bound isoform (Homo sapiens) (UniProt Q02297); experiment: NRG1 binders on small-molecule microarrays, primary screen, psychiatric disease protein project, biochemical, small-molecule microarray, fluorescence 635/667 (AID 1075); settings: NRG1 binding, 635 nm fluorescence, higher = more signal;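 note: score combines 667 nm spot fluorescence with signal to noise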
[7] = test system: Neuregulin-1 EGF-like domain; experiment: binders of neuregulin-1 EGF-like domain, primary screen, biochemical, small-molecule microarray, 635 nm fluorescence (AID 1081); settings: small-molecule microarray binding, higher = more signal;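 note: binding of the protein to compounds printed on small-molecule microarray slides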
[8] = FRG1 promoter luciferase signal modulators, primary screen, FRG1 inhibition for FSHD, cell-based, C2C12 myotubes, firefly/Renilla luciferase, luminescence (AID 1084); settings: higher = more signal, called active from +8 up or from −8 down
[9] = binders of probe aFST on microarray, primary screen, stem cell growth factor project, biochemical, small-molecule microarray, fluorescence 635/667 (AID 1086); settings: higher = more signal;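 note: score merges 667 nm fluorescence with signal-to-noise of each printed compound spot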
[10] = binders of probe aHhip on microarray, primary screen, stem cell growth factor project, biochemical, small-molecule microarray, fluorescence 635/667 (AID 1087); settings: higher = more signal;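 note: score merges spot fluorescence at 667nm with spot signal to noise ratio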
[11] = test system: PRMT1 (protein arginine N-methyltransferase 1); experiment: PRMT1 binders on small-molecule microarrays, primary screen, biochemical, small-molecule microarray, 635 nm fluorescence (AID 1088); settings: small-molecule microarray binding, higher = more signal;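 note: binding of Prmt1 protein to compounds spotted on small-molecule microarray slides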
[12] = yeast growth modulation, basal conditions, primary screen, YJM789 clinical isolate, OD600, 24 h (AID 1089);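 note: growth of clinical yeast isolate S. cerevisiae YJM 789 seeded 1000 cells per well; test concentration not given here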; settings: S. cerevisiae YJM789 growth, higher = more signal, called active from +8 up or from −8 down
[13] = fission yeast growth modulation, primary screen, strain 972, OD600, 24 h, no modulator (AID 1090);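 note: basal condition with compound alone and no growth modifier present; test concentration not given here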; settings: S. pombe 972 growth, higher = more signal, called active from +8 up or from −8 down
[14] = S. cerevisiae growth modulation with rapamycin, primary screen, strain BY4716, OD600, 96 h (AID 1091); settings: higher = more signal, called active from +8 up or from −8 down; note: test concentration not given here
[15] = target: Torsin-1A-interacting protein 2 (Homo sapiens) (UniProt Q8NFQ8); experiment: LULL1 binders on small-molecule microarray, primary screen, cell lysate, human LULL1 lysate, 635/667 nm fluorescence (AID 1092); settings: hLULL1 lysate binding, 635 nm fluorescence, higher = more signal;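 note: probe is lysate of COS7 cells overexpressing human LULL1; score merges per-feature 667 nm fluorescence with signal-to-noise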
[16] = E. coli growth modulation, two-sided OD650, primary screen, E. coli filamentation project, strain DRC41, 24 h (AID 1093); settings: OD650, 24 h, higher = more signal, called active from +8 up or from −8 down;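 note: MC1000 strain lacking acrAB efflux and sulA so SOS filamentation is blocked; test concentration not given here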
[17] = small-molecule microarray binders of probe aLefty2, primary screen, biochemical, biotinylated probe, 635/667 nm fluorescence (AID 1094); settings: higher = more signal;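 note: score merges spot fluorescence near 667 nm with spot signal-to-noise ratio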
[18] = test system: Noggin (protein binding on small-molecule microarray); experiment: Noggin binders on small-molecule microarray, primary screen, biochemical, 635/667 nm fluorescence (AID 1095); settings: 635 nm fluorescence, higher = more signal;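 note: score merges 667 nm feature fluorescence with signal to noise over triplicate slides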
[19] = target: Neurogenic locus notch homolog protein 3 (Homo sapiens) (UniProt Q9UM47); experiment: NOTCH3 binders on small-molecule microarray, primary screen, biochemical, 635/667 nm fluorescence (AID 1096); settings: NOTCH3 binding, 635 nm fluorescence, higher = more signal
[20] = small-molecule microarray binders of probe aEGFR, primary screen, biochemical, biotinylated probe, 635/667 nm fluorescence (AID 1097); settings: higher = more signal;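 note: probe is a biotinylated anti-EGFR antibody binding compounds printed on slides; score combines fluorescence near 667 nm and signal to noise of each spot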

Sequence of Neurogenic locus notch homolog protein 3 (Homo sapiens) (Q9UM47 whole entry, looked up): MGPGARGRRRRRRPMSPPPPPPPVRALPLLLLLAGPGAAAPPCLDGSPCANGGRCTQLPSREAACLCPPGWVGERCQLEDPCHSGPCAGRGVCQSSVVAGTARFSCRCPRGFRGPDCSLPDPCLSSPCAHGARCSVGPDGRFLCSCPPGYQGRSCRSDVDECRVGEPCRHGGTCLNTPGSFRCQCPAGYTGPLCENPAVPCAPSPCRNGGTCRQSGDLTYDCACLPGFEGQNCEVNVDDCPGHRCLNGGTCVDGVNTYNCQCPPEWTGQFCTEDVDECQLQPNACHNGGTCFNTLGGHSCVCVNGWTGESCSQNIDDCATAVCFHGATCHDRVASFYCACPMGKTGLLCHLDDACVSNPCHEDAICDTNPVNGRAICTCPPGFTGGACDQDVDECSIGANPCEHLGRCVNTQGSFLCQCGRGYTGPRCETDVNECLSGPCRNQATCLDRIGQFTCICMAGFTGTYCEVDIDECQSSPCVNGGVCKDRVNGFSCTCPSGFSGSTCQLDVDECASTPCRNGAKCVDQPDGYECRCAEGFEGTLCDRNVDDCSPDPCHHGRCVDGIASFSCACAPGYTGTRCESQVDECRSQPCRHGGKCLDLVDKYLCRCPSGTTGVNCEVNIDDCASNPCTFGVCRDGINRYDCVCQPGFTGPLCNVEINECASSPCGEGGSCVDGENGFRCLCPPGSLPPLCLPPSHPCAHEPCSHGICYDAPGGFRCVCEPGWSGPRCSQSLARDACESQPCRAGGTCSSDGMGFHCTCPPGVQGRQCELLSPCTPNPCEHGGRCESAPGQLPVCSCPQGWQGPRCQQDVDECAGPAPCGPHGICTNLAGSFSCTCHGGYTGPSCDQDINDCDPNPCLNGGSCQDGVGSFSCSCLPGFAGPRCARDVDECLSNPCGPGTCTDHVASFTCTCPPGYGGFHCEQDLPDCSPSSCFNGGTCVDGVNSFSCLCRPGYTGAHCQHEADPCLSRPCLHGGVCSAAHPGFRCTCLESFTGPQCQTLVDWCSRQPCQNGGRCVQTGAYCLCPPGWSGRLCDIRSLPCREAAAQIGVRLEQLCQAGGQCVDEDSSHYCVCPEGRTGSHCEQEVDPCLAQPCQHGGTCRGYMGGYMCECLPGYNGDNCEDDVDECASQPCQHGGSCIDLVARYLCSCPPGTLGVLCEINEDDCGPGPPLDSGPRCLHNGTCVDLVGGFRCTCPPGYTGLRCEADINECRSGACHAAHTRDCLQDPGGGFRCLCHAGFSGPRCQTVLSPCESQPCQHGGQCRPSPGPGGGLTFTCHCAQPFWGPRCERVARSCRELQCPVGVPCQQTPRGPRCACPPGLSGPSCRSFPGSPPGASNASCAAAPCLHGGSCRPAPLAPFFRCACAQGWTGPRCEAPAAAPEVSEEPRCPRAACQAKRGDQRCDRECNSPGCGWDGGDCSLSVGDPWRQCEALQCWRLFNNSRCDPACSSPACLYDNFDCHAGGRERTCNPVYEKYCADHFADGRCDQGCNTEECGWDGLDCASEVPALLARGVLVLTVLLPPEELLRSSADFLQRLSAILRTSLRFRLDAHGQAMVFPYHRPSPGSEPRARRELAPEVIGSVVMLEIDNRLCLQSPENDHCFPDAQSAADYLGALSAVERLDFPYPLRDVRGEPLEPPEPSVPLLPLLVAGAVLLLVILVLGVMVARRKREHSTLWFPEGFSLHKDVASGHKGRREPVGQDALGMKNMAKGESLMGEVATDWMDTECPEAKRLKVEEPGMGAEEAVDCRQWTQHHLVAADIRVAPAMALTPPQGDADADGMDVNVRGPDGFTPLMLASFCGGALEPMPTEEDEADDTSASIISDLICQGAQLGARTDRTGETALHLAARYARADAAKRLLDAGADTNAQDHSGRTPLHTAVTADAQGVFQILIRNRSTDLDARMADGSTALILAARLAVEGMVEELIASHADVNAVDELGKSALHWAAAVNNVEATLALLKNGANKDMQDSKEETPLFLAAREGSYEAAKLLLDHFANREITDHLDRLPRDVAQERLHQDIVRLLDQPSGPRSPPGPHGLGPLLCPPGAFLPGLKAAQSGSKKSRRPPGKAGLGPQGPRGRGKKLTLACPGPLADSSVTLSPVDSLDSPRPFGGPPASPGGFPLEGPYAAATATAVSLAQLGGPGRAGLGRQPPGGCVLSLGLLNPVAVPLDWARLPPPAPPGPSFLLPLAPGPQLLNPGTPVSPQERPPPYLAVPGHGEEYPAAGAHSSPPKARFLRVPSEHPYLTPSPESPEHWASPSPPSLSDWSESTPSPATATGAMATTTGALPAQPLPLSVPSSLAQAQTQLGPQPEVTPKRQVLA
Sequence of Torsin-1A-interacting protein 2 (Homo sapiens) (Q8NFQ8 whole entry, looked up): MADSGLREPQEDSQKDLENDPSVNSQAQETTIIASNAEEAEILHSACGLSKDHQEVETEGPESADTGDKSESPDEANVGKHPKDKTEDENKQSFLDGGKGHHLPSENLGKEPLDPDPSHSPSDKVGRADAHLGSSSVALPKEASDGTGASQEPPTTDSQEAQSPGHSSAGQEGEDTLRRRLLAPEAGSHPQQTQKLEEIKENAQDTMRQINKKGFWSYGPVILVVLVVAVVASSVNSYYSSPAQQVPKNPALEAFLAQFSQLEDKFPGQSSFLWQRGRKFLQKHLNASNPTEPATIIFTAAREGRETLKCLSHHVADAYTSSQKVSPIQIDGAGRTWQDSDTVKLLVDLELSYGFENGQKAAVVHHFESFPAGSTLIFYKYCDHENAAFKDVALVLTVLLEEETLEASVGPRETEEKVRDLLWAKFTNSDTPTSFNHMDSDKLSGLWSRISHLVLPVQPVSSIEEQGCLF
Sequence of Pro-neuregulin-1, membrane-bound isoform (Homo sapiens) (Q02297 whole entry, looked up, the tested form may be a part, canonical isoform): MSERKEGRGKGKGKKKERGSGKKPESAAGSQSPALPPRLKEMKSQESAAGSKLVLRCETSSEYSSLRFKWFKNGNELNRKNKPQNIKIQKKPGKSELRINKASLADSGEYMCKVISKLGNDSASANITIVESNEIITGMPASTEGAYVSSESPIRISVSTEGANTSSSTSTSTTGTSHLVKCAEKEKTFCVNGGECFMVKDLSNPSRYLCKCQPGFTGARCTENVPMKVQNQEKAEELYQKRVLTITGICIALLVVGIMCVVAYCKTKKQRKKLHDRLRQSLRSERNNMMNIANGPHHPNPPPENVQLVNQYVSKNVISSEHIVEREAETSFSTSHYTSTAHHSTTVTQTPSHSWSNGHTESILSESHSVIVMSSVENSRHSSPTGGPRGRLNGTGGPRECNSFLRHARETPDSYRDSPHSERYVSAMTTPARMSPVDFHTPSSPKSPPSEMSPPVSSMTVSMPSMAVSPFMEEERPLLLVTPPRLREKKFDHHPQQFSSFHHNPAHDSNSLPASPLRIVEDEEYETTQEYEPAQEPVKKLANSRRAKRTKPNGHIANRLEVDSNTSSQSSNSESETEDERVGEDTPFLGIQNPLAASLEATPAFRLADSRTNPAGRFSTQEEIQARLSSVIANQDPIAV

| Structure (SMILES) | composite z-score [1] | composite z-score [2] | composite z-score [3] | composite z-score [4] | composite z-score [5] | composite z-score [6] | composite z-score [7] | z-score [8] | composite z-score [9] | composite z-score [10] | composite z-score [11] | z-score [12] | z-score [13] | z-score [14] | composite z-score [15] | z-score [16] | composite z-score [17] | composite z-score [18] | composite z-score [19] | composite z-score [20] |
| --- | --- | --- | --- | --- | --- | --- | --- | --- | --- | --- | --- | --- | --- | --- | --- | --- | --- | --- | --- | --- |
| CCN(CC)c1ccc(N2CC=CC34O[C@@H]5/C=C\CCCOC(=O)C5[C@H]3C(=O)N(C(CO)C(C)C)[C@@H]4C2=O)cc1 (stereo not given in full) | 0.0964 | -1.2 | -0.159 | -0.381 | -0.686 | 1.78 | 0.897 | 0.455 (inactive) | -0.406 | 0.0142 | 0.0395 | 0.803 (inactive) | -0.193 (inactive) | -0.0204 (inactive) | 2.03 | -0.309 (inactive) | -0.168 | -0.708 | -0.0981 | -0.198 |
| COc1ccccc1CN1C(=O)c2ccccc2[C@@H](C(=O)NCCN2CCOCC2)[C@@H]1c1ccc(CO)cc1 | 0.109 | -0.267 | -0.0999 | 0.539 | 0.159 | 1.01 | 1.47 | -2.69 (inactive) | -0.2 | -0.169 | 0.663 | -0.884 (inactive) | 0.067 (inactive) | -0.805 (inactive) | 3.32 | 0.339 (inactive) | -0.0948 | 0.025 | 0.209 | -0.156 |
| Cc1ccc(S[C@]2(C(=O)O)CC(=O)N(C3Cc4ccccc4C3)[C@@H]2c2ccc(CO)cc2I)cc1 | 1.43 | -0.269 | -0.0692 | 0.117 | -0.634 | 0.899 | 0.78 | 0.788 (inactive) | -0.154 | -0.0581 | 0.46 | -1.47 (inactive) | -1.01 (inactive) | 1.6 (inactive) | 2.32 | -0.263 (inactive) | 0.125 | -1.02 | -0.891 | -0.132 |
| O=C/C=C/c1ccc2c(c1)OCO2 | -0.23 | -0.508 | -0.115 | 0.182 | -0.24 | -0.31 | 0.0106 | -0.779 (inactive) | -0.158 | 0.0821 | 0.274 | -3.66 (inactive) | -16.7 (active) | -1.69 (inactive) | -0.857 | -1.98 (inactive) | -0.151 | 0.542 | 0.0863 | -0.0978 |
| COC(=O)[C@@]1(Cc2ccccc2N=[N+]=[N-])COC(c2ccc(OCCCO)cc2)=N1 | 1.34 | 2.03 | -0.0706 | -0.282 | 0.0164 | 1.24 | 1.21 | -0.904 (inactive) | 0.498 | 0.0176 | 1.24 | -1.33 (inactive) | -11 (active) | -1.99 (inactive) | 2.08 | -0.574 (inactive) | 0.137 | -0.353 | 0.0418 | -0.0762 |
| CC1=C2[C@@H](CCc3ccccc3)OB(O)C[C@@H]2n2c(=O)n(-c3ccccc3)c(=O)n2C1 | -0.388 | -0.214 | -0.132 | 0.203 | 0.889 | 0.537 | 1.04 | -2.85 (inactive) | 0.156 | -0.34 | 1.02 | -0.237 (inactive) | -1.51 (inactive) | -0.535 (inactive) | 0.902 | -0.296 (inactive) | -0.179 | 0.416 | 0.666 | -0.111 |
| CO[C@H]1O[C@H](CO)[C@@H](OC(=O)Nc2ccc3c(c2)OCO3)[C@H](OC(=O)Nc2ccccc2)[C@H]1OC(=O)Nc1ccccc1 | -0.142 | 0.436 | 0.0166 | 1 | 0.828 | 1.12 | 1.35 | 2.74 (inactive) | 0.697 | -0.0645 | 1.54 | 1.67 (inactive) | 0.383 (inactive) | 1.76 (inactive) | 3.4 | -0.703 (inactive) | -0.0702 | 0.704 | 1.15 | -0.0354 |
| [N-]=[N+]=Nc1ccccc1[C@@H]1OC(c2ccc(OCCCO)cc2)=N[C@]1(CCS(=O)(=O)c1ccccc1)C(=O)N1CCOCC1 | 0.712 | 0.274 | 0.269 | 1.09 | 1.62 | 1.95 | 1.24 | -0.246 (inactive) | 1.89 | -0.123 | 1.55 | 1.32 (inactive) | 1.91 (inactive) | 1.72 (inactive) | 3.59 | 0.376 (inactive) | 0.515 | 0.417 | 1.06 | 0.65 |
| COCC1=C2[C@@H](CCc3ccccc3)OB(O)C[C@@H]2[C@@H]2C(=O)N(Cc3ccccc3)C(=O)[C@@H]2C1 | -0.505 | -0.138 | -0.0419 | 0.135 | -0.0585 | 0.0327 | -0.0593 | -3.66 (inactive) | -0.492 | -0.201 | 0.229 | -0.471 (inactive) | -1.22 (inactive) | -0.37 (inactive) | 0.295 | -0.715 (inactive) | -0.155 | 0.198 | -0.0497 | -0.132 |
| CC(C)N1CC=CC23O[C@@H]4C=CCOC(=O)[C@@H]4[C@H]2C(=O)N(CCO)[C@@H]3C1=O (stereo not given in full) | 0.283 | -1.72 | -0.187 | -0.484 | -1.11 | 0.247 | 1.02 | 0.188 (inactive) | -0.634 | -0.397 | 0.53 | 1.14 (inactive) | 0.24 (inactive) | -0.938 (inactive) | 3.37 | 0.73 (inactive) | -0.328 | -0.431 | 0.173 | -0.287 |
| O=C(O)[C@H]1C[C@H]2C(=O)NCC(=O)N2[C@H]1c1ccc(O)cc1 | 0.136 | 0.202 | -0.0996 | -0.224 | -0.424 | -0.235 | 1.4 | 3.81 (inactive) | 0.025 | -0.226 | 0.294 | -0.512 (inactive) | -0.81 (inactive) | -0.373 (inactive) | 1.05 | 1.68 (inactive) | -0.025 | 0.884 | 0.55 | 0.308 |

Source: PubChem BioAssay
